This is a sample that favours compounds with a hit; in the whole collection about 8.5% have one here.
Sfp inh = qHTS Assay for Inhibitors of Bacillus subtilis Sfp phosphopantetheinyl transferase (PPTase); hit rate 3.5% among 310,000; 4'-phosphopantetheinyl transferase ffp (Bacillus subtilis), Q9F4F7; Potency, µM, inactives show largest response in the series, negative = inhibition, most hits filed as inhibitors; Biochemical Sfp PPTase activity, qHTS;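 also: the enzyme is Sfp with the accession as filed and its product quenches rhodamine fluorescence; potency is read from the fitted curve at half-maximal effect; 0% = enzyme reaction without inhibitor and -100% = no enzyme wells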
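Fluorescence-quenching assay with 15 nM Sfp, 5 uM rhodamine-CoA and 12.5 uM BHQ-2-labelled ybbR peptide in pH 7.6 Hepes/MgCl2 buffer. Enzyme was pre-incubated with compound for 15 min at room temperature. Rate was taken from the 30-min fluorescence change (525/598 nm).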
NPSR antagonist = qHTS Assay for Antagonists of the Neuropeptide S Receptor: cAMP Signal Transduction | Q6W5P4 | CHO-NPSR cells, cAMP TR-FRET, antagonist mode | Potency, µM (doses to about 38.3 µM), for inactives: at the highest dose activity change, negative = inhibition, usual class: inhibitors | hit rate 1% among 220,000; also: potency is read from the fitted curve at half-maximal effect; nearly all actives have a fitted effect of over 50% in size
FBPA coupling cs = qHTS Assay for Inhibitors of Fructose-1,6-bisphosphate Aldolase from Giardia Lamblia: Coupling assay counterscreen; coupling enzyme system counterscreen, AmpLite Red fluorescence; activity change, negative = inhibition, % at 58.2 µM, hits read low; hit rate 0.67% among 290,000; AID 2472, 2010; in the data active = activity change below about -30%
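Counterscreen of the coupled detection system alone, without aldolase: glyceraldehyde-3-phosphate coupling enzymes plus AmpLite Red readout. Compounds at 57.5 uM final, 10 min RT preincubation, 20 min RT reaction, fluorescence 525/598 nm.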
RGS12 GoLoco inh = qHTS Assay for Inhibitors of RGS12 GoLoco Motif Activity (Red Fluorophore). Potency, µM (doses to about 61.6 µM), for the others: at the highest dose activity, negative = inhibition, actives largely listed as inhibitors. Guanine nucleotide-binding protein G(i) subunit alpha-1 (Homo sapiens), P63096. AID 880, 2007. hit rate 0.44% among 230,000. Gai1:RGS12 GoLoco peptide FP, rhodamine, 10 min; active = well fitted inhibition curve with a large enough effect, not every such curve was filed as active; inactive = no such curve, though single readings can be large or run the other way; also: potency is read from the fitted curve at half-maximal effect; nearly all actives have a fitted effect of over 30% in size
Target sequence (P63096 whole entry, looked up): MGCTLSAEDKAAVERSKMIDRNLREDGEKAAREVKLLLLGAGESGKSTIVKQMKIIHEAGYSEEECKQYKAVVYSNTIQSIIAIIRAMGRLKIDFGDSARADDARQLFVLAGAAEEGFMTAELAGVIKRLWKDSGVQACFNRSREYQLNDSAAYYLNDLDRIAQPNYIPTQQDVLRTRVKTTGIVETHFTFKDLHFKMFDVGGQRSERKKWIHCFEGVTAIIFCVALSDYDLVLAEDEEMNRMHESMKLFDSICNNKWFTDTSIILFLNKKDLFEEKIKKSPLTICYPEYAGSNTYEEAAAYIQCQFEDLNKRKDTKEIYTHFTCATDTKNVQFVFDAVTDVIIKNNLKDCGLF
KDM4E inh = qHTS Assay for Inhibitors of Human Jumonji Domain Containing 2E (JMJD2E) | Lysine-specific demethylase 4E (Homo sapiens), B2RXH2 | hit rate 1.6% among 230,000 | Potency, µM (highest dose often 57.1 µM), for inactives: at the highest dose activity change, negative = inhibition, usual class: inhibitors | JMJD2E catalytic domain, FDH-coupled NADH fluorescence (FDH is formaldehyde dehydrogenase);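 also: potency is read from the fitted curve at half-maximal effect; 0% = wells with enzyme and -100% = buffer wells without enzyme; nearly all actives have a fitted effect of over 50% in size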
Target sequence (B2RXH2 1-337 limits assumed): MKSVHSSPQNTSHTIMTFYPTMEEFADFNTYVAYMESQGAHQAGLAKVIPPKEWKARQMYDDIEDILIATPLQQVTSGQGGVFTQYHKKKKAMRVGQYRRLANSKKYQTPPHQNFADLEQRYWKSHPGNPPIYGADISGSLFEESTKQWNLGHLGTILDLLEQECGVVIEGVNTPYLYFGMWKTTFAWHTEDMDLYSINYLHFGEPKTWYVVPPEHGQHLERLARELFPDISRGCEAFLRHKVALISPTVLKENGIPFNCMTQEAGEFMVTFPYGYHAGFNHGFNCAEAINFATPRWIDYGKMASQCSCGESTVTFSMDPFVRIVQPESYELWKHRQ
ALDH1A1 block = qHTS Assay for Inhibitors of Aldehyde Dehydrogenase 1 (ALDH1A1); Aldehyde dehydrogenase 1A1 (Homo sapiens), P00352; Purified ALDH1A1, NADH fluorescence, propionaldehyde substrate; Potency, µM (top dose mostly 75.3 µM), without a hit: top-dose activity, negative = inhibition, most hits filed as inhibitors; hit rate 7.3% among 220,000; AID 1030, 2008; active = well fitted inhibition curve with a large enough effect, not every such curve was filed as active; inconclusive = small, poorly fitted or top-dose-only effect, or another doubt; inactive = no such curve, though single readings can be large or run the other way;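 also: potency is read from the fitted curve at half-maximal effect; plate controls were no enzyme wells and a reference inhibitor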
Numbers without * were called inactive; ? = inconclusive; · = no result shown; ! = not confirmed by another sample; [ ] = another dose, or the depositor's remark. Unless noted, calls follow the shape of the dose curve; as a rule, active = well fitted curve in the direction sought with a large enough effect; inconclusive = small, poorly fitted or top-dose-only effect, or another doubt; inactive = no such curve, though single readings can be large; an effect the other way counts as inactive or inconclusive. Unless noted, % is scaled to controls: 0 for no effect and ±100 for the full control effect.

SMILES | Sfp inh | NPSR antagonist | FBPA coupling cs | RGS12 GoLoco inh | KDM4E inh | ALDH1A1 block
O=C(Nc1nccs1)C1CC=CC2CCN(Cc3ccc(Cl)c(Cl)c3)C(=O)C21 (configuration not stated) | 17% | · | 12 | · | · | ·
N#CC1(NC(=O)CN2CCc3ccccc3C2)CCCC1 | 16% | 2% | -2 | 4% | -11% | ?
CC1(C)C(=O)N(CCN2CCC(C(=O)c3ccc(F)cc3)CC2)c2ccccc21 | · | -18%[46.1 µM] | · | 9% | 5% | -3%
COc1ccc(NC2=C(Cl)C(=O)N(c3ccccc3)C2=O)c(OC)c1 | 16% | -34% | 0 | -17% | -37% | ?
CCN1C(=O)c2cccc3c(S(=O)(=O)Nc4ccccc4OC)ccc1c23 | 3% | -10%[46.1 µM] | -3 | -2% | -1% | 4.5µM*
CC1(C)CC2(CCCN(C(=S)Nc3ccccc3)C2)CCO1 (configuration not stated) | -2% | -2% | 4 | -1% | 9% | ·
CCCCC/C=C\C/C=C\CCCCCCCCCC(=O)NC(C)C(=O)O (configuration not stated) | 13% | · | -1 | 2% | 4% | 1%
O=C(O)/C=C\C(=O)NNC(=O)c1cc(-c2ccccc2)n[nH]1 | 50µM* | -26% | 2 | -8% | ? | 25µM*
C[C@@]12C=Cc3occc3C1CC[C@@]13C[C@@H](CCC12)[C@@](O)(CO)C3 (some centres not stated) | -28% | · | 2 | 1% | · | 1.4µM*
Oc1ccc(N2CCN(c3nnnn3-c3ccccc3)CC2)cc1 | 56µM* | -12% | -7 | 9% | -23% | ?
Cc1cc(O)c2ccccc2c1O | -8% | · | · | 6% | · | ·
CCn1ncc(C2=NOC(C(=O)NCc3ccccc3)C2)c1C (configuration not stated) | 79µM* | ? | -1 | -33% | 1% | ?
CC(=O)NC1=NC(=O)/C(=C/c2cn(C(C)=O)nc2-c2ccccc2)S1 | 28µM* | -30% | 2 | 92% | 6% | 10µM*
NNC(=O)CN1CCCc2ccccc21 | 10% | 5% | -4 | 5% | 24% | 6.3µM*
Cc1nc2scc(-c3ccco3)c2c(=O)n1/N=C/N(C)C | 13µM* | -3%[46.1 µM] | 2 | 37% | -4% | -9%
CC(C)c1ccc(CNC(=O)C(=O)NCC2CCCO2)cc1 (configuration not stated) | 11% | 22% | 1 | 7% | 2% | 2%
CC(=O)c1cccc(NC=C2C(=O)OC3(CCCCC3)OC2=O)c1 | 12% | ? | 1 | 13% | -15% | 2.2µM*
CCCCC/C=C\C/C=C\CCCCCCCC(=O)NCCc1ccc(O)c(O)c1 | 10% | · | 3 | 0% | 7% | -14%
COc1ccccc1NC(=O)c1cc(-c2ccc(C)o2)nc2ccccc12 | -5% | · | 0 | · | · | ·
COc1ccc(/C=C2/SC(=S)N(n3c(C)ccc3C)C2=O)cc1 | -4% | -14%[46.1 µM] | 2 | -1% | 3% | 6.3µM*
Cc1nn(C)cc1S(=O)(=O)N1CCN(Cc2cccc(Cl)c2)CC1 | 11% | 0% | 1 | 8% | 1% | 22µM*
CCCCSc1nc2c(cc1C#N)CCC2 | ? | -6%[46.1 µM] | 5 | -18% | 3% | ?
CO/N=C/NC(=O)c1ccc([N+](=O)[O-])c(CS(=O)(=O)c2ccc(Cl)cc2)c1 | 10% | -2%[46.1 µM] | -2 | 2% | -1% | 6%
CNC(=O)CSc1nnc(-c2ccncc2)n1Cc1ccccc1 | 13% | -3%[46.1 µM] | 0 | 3% | 1% | 2%
O=C(COC(=O)c1ccc(O)cc1)Nc1ccc(Cl)cc1 | 0% | -3% | -5 | 36% | 0% | 8.9µM*
SMILES | Sfp inh | NPSR antagonist | FBPA coupling cs | RGS12 GoLoco inh | KDM4E inh | ALDH1A1 block
CCSc1nnc(NC(=O)c2nc3nc(C)cc(C)n3n2)s1 | ? | -1% | -3 | -2% | -4% | 2%
COc1ccccc1C(=O)Nc1nnc(C)s1 | 13% | -3%[46.1 µM] | 2 | -10% | 4% | -3%
Cc1ccc(S(=O)(=O)Nc2c(Cl)c(Cl)c(O)c3ccccc23)cc1 | 45µM* | · | -11 | · | · | ·
COC(=O)C1=C(C(=O)OC)[C@@H]2N(Cc3ccccc3)c3ccccc3[C@@]23C[C@@H](C(=O)OC)N(S(=O)(=O)c2ccc([N+](=O)[O-])cc2)C3=N1 | -3% | · | -2 | 4%[14.2 µM] | 0%[11.4 µM] | -8%[13.5 µM]
CCN(CC)S(=O)(=O)c1cc(C(=O)OCC(=O)Nc2cccc(Br)c2)ccc1F | 18% | 6% | 2 | -5% | 0% | 9%
CC[C@@]1([C@@H]2O[C@@H]([C@H]3O[C@@](O)(CO)[C@H](C)C[C@@H]3C)C[C@@H]2C)CC[C@@H]([C@]2(C)CCC3(C[C@H](O)[C@@H](C)[C@@H]([C@@H](C)[C@@H](OC)[C@H](C)C(=O)O)O3)O2)O1 (some centres not stated) | 13% | · | -3 | · | · | ·
COc1ccc(CCNc2cc(N3CCN(C(=O)c4ccc(C)cc4)CC3)ccc2[N+](=O)[O-])cc1OC | 1% | 2% | 0 | -8% | 1% | 8.9µM*
CCN1CCN(S(=O)(=O)Cc2ccccc2Cl)CC1 | -6% | · | 3 | · | · | ·
O=C1CCC=C1C(O)c1ccc(Cl)cc1 (configuration not stated) | -8% | · | 0 | -3% | 7% | -8%
CCOC(=O)/C(C#N)=N/Nc1ccc(S(=O)(=O)N2CCc3ccccc32)cc1 | 14% | -13% | 2 | 6% | 0% | -13%
CC1(C)CC(=O)C(N=Nc2ccc(F)cc2)=C(O)C1 | -5% | 6% | 1 | -8% | -15% | ·
Cc1nnc(SCC(=O)NCc2ccco2)n1-c1ccc(F)cc1 | 18% | -14%[46.1 µM] | 0 | 1% | 14% | 25µM*
CCOC(=O)C1(CCCc2ccccc2)CCN(C(=O)CCOC)CC1 | -3% | -18% | 3 | 7% | 3% | 0.45µM*
NS(=O)(=O)Nc1ccccc1Br | 7% | · | -1 | · | · | ·
O=C(Nc1ccc(Cc2ccncc2)cc1)c1cccc([N+](=O)[O-])c1 | ? | -20% | -2 | -2% | -3% | 7%
CC(=O)Nc1ccc(NC(=O)c2ccc(C3SCC(=O)N3CCc3ccccc3)cc2)cc1 (configuration not stated) | -2% | -10% | 0 | 4% | -3% | 25µM*
CCCCN(CC(O)COc1cccc(C)c1)CC(O)COc1cccc(C)c1 (configuration not stated) | 5% | · | 0 | · | · | ·
Cc1cc(=O)oc(C)c1C(=O)OCC(=O)c1ccccc1 | 9% | -1%[46.1 µM] | 0 | 1% | 0% | 16µM*
COc1cc(C2C(C#N)=C(N)Oc3cc(O)ccc32)cc2c1OCO2 (configuration not stated) | 79µM* | -13%[46.1 µM] | 9 | -4% | -20% | ?

Bioassay records deposited in PubChem BioAssay by National Center for Advancing Translational Sciences (NCATS).
